This note sets out measurements from article PMC5540273 (PLoS ONE, 2017).
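Note: KINOMEscan kinase panel screen.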

In one test the test system is WNK3. Conditions: concentration: 1 μM,replicates: in singlicate; n = 1.
Regarding `C[C@H]1Oc2cc(cnc2N)-c2c(nn(C)c2C#N)CN(C)C(=O)c2ccc(F)cc21`, the “%Inh” value worked out at 0%. For the compound `Cl.Cl.NC[C@H](Cc1ccc(C(F)(F)F)cc1)NC(=O)c1cc(Br)c(-c2ccnc3[nH]ccc23)s1` [GSK1487252], the “%Inh” value stood at 13%. As for `Cc1ccc2c(-c3ccncc3)c(-c3ccc(F)cc3)nn2c1.Cl` [GW461484], the “%Inh” value worked out at 26%. On to `NC(=O)c1cc(-c2ccccc2)cc2c(C3CCNCC3)c[nH]c12` [GSK301362], for which the “%Inh” value turned out to be 17%. On the same count and under the same terms, the figure for `CC(C)Nc1cc(-c2ccc3c(N)n[nH]c3c2)nc(N)n1` [GSK2221681] is 0%; for `O=C(NCCCN1CCOC1=O)c1cnc(NCc2cc(Cl)ccc2Cl)nc1NC1CCCC1` it is 0%; for `Cl.Cl.NC[C@H](CC1CCCCC1)NC(=O)c1cc(Br)c(-c2ccnc3[nH]ccc23)s1` [GSK1581427] it is 5%.

Consider `CCN(CC)CCOc1ccc(Nc2ncc3cc(-c4c(Cl)cccc4Cl)c(=O)n(C)c3n2)cc1` [SB-601273], for which the “%Inh” value was found to be 66%. Still for that read-out and setting: with `C[C@@H](Oc1cc(-c2cnn(C3CCNCC3)c2)cnc1N)c1c(Cl)ccc(F)c1Cl` the figure was 0%; with `C=CC(=O)Nc1cc2c(Nc3ccc(F)c(Cl)c3)ncnc2cc1OCCCN1CCOCC1` [GW781483], 20%. Still for that read-out and setting: the figure for `Cl.Oc1cc(-c2nc(-c3ccccc3)[nH]c2-c2ccncc2)ccc1Cl` [SB-386023] is 0%; for `Cc1n[nH]c2ccc(-c3cc(OC[C@@H](N)Cc4ccccc4)cnc3-c3ccoc3)cc12.O=C(O)C(F)(F)F.O=C(O)C(F)(F)F` [GSK507358] it is 0%. Turning to `Cc1occc1-c1nc(N)c(OC[C@@H](N)Cc2c[nH]c3ccccc23)cc1-c1cc2c(C)n[nH]c2cn1` [GSK1660450], the “%Inh” value was found to be 0%. `Cc1cc(C(=O)Nc2ccc(Oc3ccc4nc(NC(=O)C5CC5)cn4n3)cc2)nn1-c1ccccc1`: the “%Inh” value worked out at 0%.

Another test has as its system WNK4. The following applies: concentration: 1 μM,replicates: in singlicate; n = 1.
In the case of `CC(C)N1C(=O)Cc2cc(Nc3ncc(C(F)(F)F)c(NCc4cccc(S(C)(=O)=O)c4)n3)ccc21`, the “%Inh” value is recorded as 23%. `CN(C)CC(O)COc1ccc(Nc2nccc(-c3cnn4nc(N5CCOCC5)ccc34)n2)cc1` (centres unmarked) [GW767488]: the “%Inh” value is listed as 0%. On the same count and under the same terms, with `Cl.Cl.Nc1nc(-c2ccc3c(N)n[nH]c3c2)cc(N2CCCC(NC(=O)c3ccccc3)C2)n1` (centres unmarked) [GSK2286775] the figure was 0%; with `Cc1cc2cn[nH]c2cc1-c1cccc2c(N)c(C(N)=O)nnc12`, 11%. On the same count and under the same terms, the figure for `CN(C)CCOc1ccc(-c2cc(-c3c[nH]nc3-c3ccccn3)ccn2)cc1` [GW835314] is 0%; for `COc1ccc(C[C@@H](CN)NC(=O)c2cc(Br)c(-c3ccnc4[nH]ccc34)s2)cc1.Cl.Cl` [GSK1389063] it is 0%. Consider `CNC(=O)c1ccccc1Sc1ccc2c(/C=C/c3ccccn3)n[nH]c2c1`, for which the “%Inh” value is given as 0%. With `CCn1c(-c2nonc2N)nc2c(C#CC(C)(C)O)nc(OCCN)cc21.Cl.Cl` [GSK902056], the “%Inh” value is given as 2%. The same measure, in the same setting: the figure for `Cc1ccc(-n2nc(C(C)(C)C)cc2NC(=O)Nc2ccc(OCCN3CCOCC3)c3ccccc23)cc1` [GW839464] is 0%. On the same count and under the same terms, with `Nc1nc(Nc2ccccc2)cc(-c2ccc3c(N)n[nH]c3c2)n1` [GSK2225749] the figure was 0%; with `CCN(CC)CCCCNc1ncc2cc(-c3c(Cl)cccc3Cl)c(NC(=O)NC(C)(C)C)nc2n1`, 0%; with `C[C@@H]1CCN(C(=O)CC#N)C[C@@H]1N(C)c1ncnc2[nH]ccc12`, 0%.

As for `O=C(NCCNc1ccnc(NCc2ccc(F)cc2)n1)c1cc2ccccc2s1` [GSK1379944], the “%Inh” value amounted to 3%.

`C[C@H]1Oc2cc(cnc2N)-c2c(nn(C)c2C#N)CN(C)C(=O)c2ccc(F)cc21`: the “%Inh” value turned out to be 0%. Still for that read-out and setting: with `Cl.Cl.NC[C@H](Cc1ccc(C(F)(F)F)cc1)NC(=O)c1cc(Br)c(-c2ccnc3[nH]ccc23)s1` [GSK1487252] the figure was 39%; with `Cc1ccc2c(-c3ccncc3)c(-c3ccc(F)cc3)nn2c1.Cl` [GW461484], 22%; with `NC(=O)c1cc(-c2ccccc2)cc2c(C3CCNCC3)c[nH]c12` [GSK301362], 41%. Same read-out and setting: the figure for `CC(C)Nc1cc(-c2ccc3c(N)n[nH]c3c2)nc(N)n1` [GSK2221681] is 0%; for `O=C(NCCCN1CCOC1=O)c1cnc(NCc2cc(Cl)ccc2Cl)nc1NC1CCCC1` it is 18%; for `Cl.Cl.NC[C@H](CC1CCCCC1)NC(=O)c1cc(Br)c(-c2ccnc3[nH]ccc23)s1` [GSK1581427] it is 0%. As for `CCN(CC)CCOc1ccc(Nc2ncc3cc(-c4c(Cl)cccc4Cl)c(=O)n(C)c3n2)cc1` [SB-601273], the “%Inh” value was determined as 42%. The same measure, in the same setting: with `C[C@@H](Oc1cc(-c2cnn(C3CCNCC3)c2)cnc1N)c1c(Cl)ccc(F)c1Cl` the figure was 8%. For `C=CC(=O)Nc1cc2c(Nc3ccc(F)c(Cl)c3)ncnc2cc1OCCCN1CCOCC1` [GW781483], the “%Inh” value came out at 0%. As to `Cl.Oc1cc(-c2nc(-c3ccccc3)[nH]c2-c2ccncc2)ccc1Cl` [SB-386023], the “%Inh” value is given as 38%. The same measure, in the same setting: the figure for `Cc1n[nH]c2ccc(-c3cc(OC[C@@H](N)Cc4ccccc4)cnc3-c3ccoc3)cc12.O=C(O)C(F)(F)F.O=C(O)C(F)(F)F` [GSK507358] is 6%; for `Cc1occc1-c1nc(N)c(OC[C@@H](N)Cc2c[nH]c3ccccc23)cc1-c1cc2c(C)n[nH]c2cn1` [GSK1660450] it is 0%; for `Cc1cc(C(=O)Nc2ccc(Oc3ccc4nc(NC(=O)C5CC5)cn4n3)cc2)nn1-c1ccccc1` it is 10%.
